Measurements as given in the supplement of paper PMC10849652.
The full data set covers some 8,800 targets. This sample favours those with a hit. About 0.5% of all pairs of compound and target were hits.

What was measured:
Assay in all cases: log2 fold change, soluble protein after heating vs DMSO (PISA); higher = thermal stabilisation; K562 lysate, 10 uM; active = over 0.2 and 3.5 SD of the protein, either way, in both replicates (recomputed)
alvocidib = compound: CN1CC[C@H](c2c(O)cc(O)c3c(=O)cc(-c4ccccc4Cl)oc23)[C@H](O)C1 [alvocidib]
Procedure, shortened: (§1)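 Dounce homogenisation of K562 pellets in PBS pH 7.4 with 1 mM MgCl2 produced a crude extract, used at 1 mg/mL protein. Exposure to 10 μM compound lasted 30 min, and aliquots were then heated for 3 min across 48°C-58°C, pooled and brought to 0.5% NP-40 at 4°C. The supernatant after 21,000xg for 90 min was quantified by TMTpro 16plex LC-MS/MS with channel sums equalised. Duplicate values are given as log-two fold change in thermal stability relative to solvent controls.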

Tubastatin A = compound: CN1CCc2c(c3ccccc3n2Cc2ccc(C(=O)NO)cc2)C1 [Tubastatin A]
Procedure, shortened: as §1

[1] = compound: CNC(=O)C1=CC=CC=C1NC2=NC(=NC=C2Cl)NC3=C(C=C(C=C3)N4CCOCC4)OC
Procedure, shortened: as §1

defactinib = compound: CNC(=O)c1ccc(Nc2ncc(C(F)(F)F)c(NCc3nccnc3N(C)S(C)(=O)=O)n2)cc1 [defactinib]
Procedure, shortened: as §1

[2] = compound: CNc1nc(-c2ccc3c(N)n[nH]c3c2)cc(N2C[C@@H](C(=O)NC3CCCCC3)CC[C@H]2C)n1
Procedure, shortened: as §1

encorafenib = compound: COC(=O)N[C@@H](C)CNc1nccc(-c2cn(C(C)C)nc2-c2cc(Cl)cc(NS(C)(=O)=O)c2F)n1 [encorafenib]
Procedure, shortened: as §1

[3] = compound: COC(=O)[C@H](CCSC)NC(=O)C1=C(C=C(C=C1)NC[C@H](CS)N)C2=CC=CC=C2
Procedure, shortened: as §1

alisertib = compound: COc1cc(Nc2ncc3c(n2)-c2ccc(Cl)cc2C(c2c(F)cccc2OC)=NC3)ccc1C(=O)O [alisertib]
Procedure, shortened: as §1

[4] = compound: COc1cc2nc(-c3cc(F)ccc3O)nc(N[C@@H]3CNC[C@H]3C(C)(C)O)c2cc1OC
Procedure, shortened: as §1

gefitinib = compound: COc1cc2ncnc(Nc3ccc(F)c(Cl)c3)c2cc1OCCCN1CCOCC1 [gefitinib]
Procedure, shortened: as §1

lapatinib = compound: CS(=O)(=O)CCNCc1ccc(-c2ccc3ncnc(Nc4ccc(OCc5cccc(F)c5)c(Cl)c4)c3c2)o1 [lapatinib]
Procedure, shortened: as §1

pictilisib = compound: CS(=O)(=O)N1CCN(Cc2cc3nc(-c4cccc5[nH]ncc45)nc(N4CCOCC4)c3s2)CC1 [pictilisib]
Procedure, shortened: as §1

crizotinib = compound: C[C@@H](Oc1cc(-c2cnn(C3CCNCC3)c2)cnc1N)c1c(Cl)ccc(F)c1Cl [crizotinib]
Procedure, shortened: as §1

[5] = compound: C[C@H](C1=CC=C(C=C1)C(=O)NC2=C3C=CNC3=NC=C2)N
Procedure, shortened: as §1

duvelisib = compound: C[C@H](Nc1ncnc2nc[nH]c12)c1cc2cccc(Cl)c2c(=O)n1-c1ccccc1 [duvelisib]
Procedure, shortened: as §1

gandotinib = compound: Cc1cc(Nc2cc(CN3CCOCC3)c3nc(C)c(Cc4ccc(Cl)cc4F)n3n2)n[nH]1 [gandotinib]
Procedure, shortened: as §1

tozasertib = compound: Cc1cc(Nc2cc(N3CCN(C)CC3)nc(Sc3ccc(NC(=O)C4CC4)cc3)n2)n[nH]1 [tozasertib]
Procedure, shortened: as §1

doramapimod = compound: Cc1ccc(-n2nc(C(C)(C)C)cc2NC(=O)Nc2ccc(OCCN3CCOCC3)c3ccccc23)cc1 [doramapimod]
Procedure, shortened: as §1

bafetinib = compound: Cc1ccc(NC(=O)c2ccc(CN3CC[C@H](N(C)C)C3)c(C(F)(F)F)c2)cc1Nc1nccc(-c2cncnc2)n1 [bafetinib]
Procedure, shortened: as §1

[6] = compound: Cc1cccc(CC(=O)N2CCc3c2ccc(-c2cn(C)c4ncnc(N)c24)c3F)n1
Procedure, shortened: as §1

Measured: log2 fold change

SDHC (UniProt Q99643)
UniProt Q99643, sequence (Q99643 whole entry, looked up): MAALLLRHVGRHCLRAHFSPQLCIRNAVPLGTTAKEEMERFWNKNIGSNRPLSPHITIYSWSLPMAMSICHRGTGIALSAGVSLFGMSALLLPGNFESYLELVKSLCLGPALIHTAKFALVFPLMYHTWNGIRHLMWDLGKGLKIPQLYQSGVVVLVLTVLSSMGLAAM
inactive: alvocidib -0.114 | Tubastatin A -0.056 | [1] 0.047 | defactinib 0.146 | [2] 0.097 | encorafenib 0.034 | [3] 0.055 | alisertib 0.018 | [4] -0.007 | gefitinib 0.011 | lapatinib 0.002 | pictilisib 0.071 | crizotinib 0.032 | [5] -0.244 | duvelisib 0.004 | gandotinib 0.179 | tozasertib -0.067 | doramapimod 0.016 | bafetinib -0.004 | [6] 0.133

RPTOR (UniProt Q8N122)
UniProt Q8N122, sequence (Q8N122 whole entry, looked up): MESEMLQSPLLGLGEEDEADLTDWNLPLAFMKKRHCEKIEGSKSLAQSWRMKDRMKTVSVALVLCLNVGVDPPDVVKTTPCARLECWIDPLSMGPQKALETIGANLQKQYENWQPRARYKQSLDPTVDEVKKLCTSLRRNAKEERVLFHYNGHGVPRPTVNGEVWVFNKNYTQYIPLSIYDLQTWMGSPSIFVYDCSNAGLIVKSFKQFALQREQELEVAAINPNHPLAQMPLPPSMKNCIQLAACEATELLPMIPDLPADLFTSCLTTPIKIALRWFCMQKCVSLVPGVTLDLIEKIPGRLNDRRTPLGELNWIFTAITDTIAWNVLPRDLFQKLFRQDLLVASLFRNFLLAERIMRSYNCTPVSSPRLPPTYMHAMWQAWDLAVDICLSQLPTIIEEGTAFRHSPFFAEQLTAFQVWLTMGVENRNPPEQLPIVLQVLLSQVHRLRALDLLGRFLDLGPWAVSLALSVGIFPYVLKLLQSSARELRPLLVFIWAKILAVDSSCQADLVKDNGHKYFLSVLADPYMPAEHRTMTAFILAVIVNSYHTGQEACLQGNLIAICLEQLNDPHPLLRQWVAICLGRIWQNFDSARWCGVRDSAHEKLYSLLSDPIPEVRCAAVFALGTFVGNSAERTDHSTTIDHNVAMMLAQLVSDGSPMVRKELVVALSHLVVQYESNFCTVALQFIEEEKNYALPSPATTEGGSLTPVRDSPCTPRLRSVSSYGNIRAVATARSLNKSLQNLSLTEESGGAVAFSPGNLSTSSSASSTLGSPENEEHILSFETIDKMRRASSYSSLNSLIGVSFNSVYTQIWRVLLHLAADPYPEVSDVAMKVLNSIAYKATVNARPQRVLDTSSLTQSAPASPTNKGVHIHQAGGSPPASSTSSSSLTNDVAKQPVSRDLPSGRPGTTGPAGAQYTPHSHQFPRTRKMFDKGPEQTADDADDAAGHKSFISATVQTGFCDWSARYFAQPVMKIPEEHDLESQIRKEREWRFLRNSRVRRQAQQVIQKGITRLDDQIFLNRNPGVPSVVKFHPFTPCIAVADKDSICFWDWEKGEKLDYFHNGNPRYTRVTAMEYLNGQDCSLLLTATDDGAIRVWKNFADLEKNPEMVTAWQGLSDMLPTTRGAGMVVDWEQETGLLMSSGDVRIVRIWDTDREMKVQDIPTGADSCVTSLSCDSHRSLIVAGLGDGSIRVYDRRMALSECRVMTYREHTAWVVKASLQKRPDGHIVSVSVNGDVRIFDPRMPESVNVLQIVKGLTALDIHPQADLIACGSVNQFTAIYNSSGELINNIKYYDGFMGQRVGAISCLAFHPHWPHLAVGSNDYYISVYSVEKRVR
inactive: alvocidib 0.008 | Tubastatin A -0.11 | [1] 0.036 | defactinib 0 | [2] -0.048 | encorafenib -0.004 | [3] -0.007 | alisertib -0.012 | [4] -0.005 | gefitinib -0.007 | lapatinib -0.001 | pictilisib -0.024 | crizotinib -0.056 | [5] -0.044 | duvelisib -0.024 | gandotinib -0.097 | tozasertib 0.019 | doramapimod 0.025 | bafetinib -0.057 | [6] 0.009

RAD51C (UniProt O43502)
UniProt O43502, sequence (O43502 whole entry, looked up): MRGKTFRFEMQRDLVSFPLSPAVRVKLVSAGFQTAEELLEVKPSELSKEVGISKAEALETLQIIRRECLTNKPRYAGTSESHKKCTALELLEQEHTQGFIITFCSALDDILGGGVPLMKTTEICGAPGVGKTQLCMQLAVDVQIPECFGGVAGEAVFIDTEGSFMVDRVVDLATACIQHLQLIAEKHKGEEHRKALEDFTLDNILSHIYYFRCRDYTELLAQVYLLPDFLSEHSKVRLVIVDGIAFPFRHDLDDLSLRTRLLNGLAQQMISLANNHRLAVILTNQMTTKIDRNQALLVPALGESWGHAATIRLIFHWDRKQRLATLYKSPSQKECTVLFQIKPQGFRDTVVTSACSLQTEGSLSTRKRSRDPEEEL
inactive: alvocidib 0.061 | Tubastatin A -0.081 | [1] 0.002 | defactinib 0.035 | [2] 0.072 | encorafenib -0.058 | [3] 0.004 | alisertib -0.005 | [4] 0.047 | gefitinib -0.016 | lapatinib -0.042 | pictilisib -0.023 | crizotinib -0.074 | [5] -0.006 | duvelisib 0.022 | gandotinib 0.065 | tozasertib -0.089 | doramapimod 0.074 | bafetinib -0.119 | [6] -0.044

RNASEH2B (UniProt Q5TBB1)
UniProt Q5TBB1, sequence (Q5TBB1 whole entry, looked up): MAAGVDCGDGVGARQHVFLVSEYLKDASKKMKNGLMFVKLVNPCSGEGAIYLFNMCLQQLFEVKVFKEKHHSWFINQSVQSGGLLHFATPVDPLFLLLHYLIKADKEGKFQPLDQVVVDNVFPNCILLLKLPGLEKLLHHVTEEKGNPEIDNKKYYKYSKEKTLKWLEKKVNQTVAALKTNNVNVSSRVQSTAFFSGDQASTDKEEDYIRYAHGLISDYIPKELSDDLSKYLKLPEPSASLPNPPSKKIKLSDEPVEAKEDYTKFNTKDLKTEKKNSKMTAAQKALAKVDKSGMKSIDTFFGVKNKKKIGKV
inactive: alvocidib 0.05 | Tubastatin A -0.046 | [1] -0.003 | defactinib 0.092 | [2] -0.021 | encorafenib 0.035 | alisertib -0.031 | [4] -0.038 | gefitinib -0.031 | lapatinib 0.001 | pictilisib 0.039 | crizotinib -0.049 | [5] 0.126 | duvelisib 0.03 | gandotinib -0.126 | tozasertib 0.055 | doramapimod 0.041 | bafetinib 0.027 | [6] -0.064
active: [3] 0.338

RAB3IL1 (UniProt Q8TBN0)
inactive: alvocidib 0.027 | Tubastatin A -0.021 | [1] 0.022 | defactinib 0.007 | [2] 0.009 | encorafenib -0.006 | [3] -0.031 | alisertib -0.013 | [4] 0.039 | gefitinib 0.014 | lapatinib -0.002 | pictilisib -0.034 | crizotinib -0.023 | [5] 0 | duvelisib -0.003 | gandotinib -0.014 | tozasertib -0.004 | doramapimod -0.012 | bafetinib 0.006 | [6] -0.02

RPL27 (UniProt P61353)
inactive: alvocidib 0.049 | Tubastatin A 0.009 | [1] -0.015 | defactinib 0.006 | [2] 0.056 | encorafenib -0.015 | [3] 0.012 | alisertib 0.006 | [4] 0.006 | gefitinib -0.023 | lapatinib -0.04 | pictilisib 0.008 | crizotinib 0.013 | duvelisib 0.012 | gandotinib -0.098 | tozasertib 0.01 | doramapimod -0.034 | bafetinib -0.033 | [6] -0.118
active: [5] 0.411

RARS (UniProt P54136)
inactive: alvocidib 0.032 | Tubastatin A -0.1 | [1] -0.006 | defactinib 0.024 | [2] -0.035 | encorafenib -0.001 | [3] 0.128 | alisertib 0.026 | [4] -0.009 | gefitinib -0.023 | lapatinib 0.003 | pictilisib 0.019 | crizotinib -0.047 | [5] 0.039 | duvelisib -0.018 | gandotinib -0.078 | tozasertib 0.019 | doramapimod 0.042 | bafetinib -0.029 | [6] 0.041

RAC2 (UniProt P15153)
inactive: alvocidib 0.047 | Tubastatin A -0.086 | [1] 0.082 | defactinib 0.007 | [2] 0.06 | encorafenib -0.022 | [3] -0.001 | alisertib 0.051 | [4] 0.056 | gefitinib 0.016 | lapatinib -0.057 | pictilisib 0.016 | crizotinib -0.018 | [5] -0.05 | duvelisib -0.026 | gandotinib -0.025 | tozasertib -0.062 | doramapimod -0.014 | bafetinib -0.042 | [6] 0.031

S100A11 (UniProt P31949)
UniProt P31949, sequence (P31949 whole entry, looked up): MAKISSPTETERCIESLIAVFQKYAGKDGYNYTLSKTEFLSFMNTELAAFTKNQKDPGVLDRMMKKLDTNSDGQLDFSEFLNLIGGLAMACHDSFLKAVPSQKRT
inactive: alvocidib 0.085 | Tubastatin A 0.075 | [1] 0.029 | defactinib 0.059 | [2] -0.011 | encorafenib -0.021 | [3] 0.007 | alisertib 0.024 | [4] -0.01 | gefitinib -0.089 | lapatinib 0.105 | pictilisib 0.006 | crizotinib 0.02 | [5] 0.097 | duvelisib 0.052 | gandotinib -0.042 | tozasertib -0.043 | doramapimod 0.003 | bafetinib -0.039 | [6] -0.032

SERPINI1 (UniProt Q99574)
UniProt Q99574, sequence (Q99574 whole entry, looked up): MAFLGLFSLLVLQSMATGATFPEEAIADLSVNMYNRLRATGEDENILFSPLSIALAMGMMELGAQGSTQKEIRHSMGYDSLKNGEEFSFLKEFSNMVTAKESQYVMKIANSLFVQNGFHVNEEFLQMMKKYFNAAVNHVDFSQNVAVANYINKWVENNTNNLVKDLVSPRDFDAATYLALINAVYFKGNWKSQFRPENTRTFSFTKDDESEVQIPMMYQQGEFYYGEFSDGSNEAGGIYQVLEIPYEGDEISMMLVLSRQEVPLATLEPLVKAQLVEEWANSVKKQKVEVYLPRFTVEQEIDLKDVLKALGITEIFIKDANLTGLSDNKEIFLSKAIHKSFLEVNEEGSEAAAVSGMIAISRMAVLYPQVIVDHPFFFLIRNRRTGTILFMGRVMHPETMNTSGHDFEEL
inactive: alvocidib -0.031 | Tubastatin A 0.015 | [1] -0.001 | defactinib 0.019 | [2] -0.042 | encorafenib 0.02 | [3] -0.074 | alisertib -0.064 | [4] 0.013 | gefitinib 0.048 | lapatinib 0.034 | pictilisib -0.061 | crizotinib 0.001 | [5] 0.036 | duvelisib 0.007 | gandotinib 0.055 | tozasertib 0.014 | doramapimod -0.042 | bafetinib -0.065 | [6] 0.04

RANBP2 (UniProt P49792)
inactive: alvocidib -0.001 | Tubastatin A -0.169 | [1] 0.011 | defactinib 0.004 | [2] -0.041 | encorafenib 0.038 | [3] 0.042 | alisertib -0.01 | [4] 0 | gefitinib -0.013 | lapatinib 0.002 | pictilisib -0.001 | crizotinib -0.01 | [5] -0.009 | duvelisib -0.014 | gandotinib -0.069 | tozasertib 0.001 | doramapimod -0.002 | bafetinib -0.02 | [6] 0.06

RAB1B (UniProt Q9H0U4)
UniProt Q9H0U4, sequence (Q9H0U4 whole entry, looked up): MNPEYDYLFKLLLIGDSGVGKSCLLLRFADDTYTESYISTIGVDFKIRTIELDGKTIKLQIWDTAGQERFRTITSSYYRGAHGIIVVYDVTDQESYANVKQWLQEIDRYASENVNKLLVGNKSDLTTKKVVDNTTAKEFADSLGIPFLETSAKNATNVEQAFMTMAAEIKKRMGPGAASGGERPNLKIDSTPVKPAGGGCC
inactive: alvocidib -0.146 | Tubastatin A 0.007 | [1] -0.016 | defactinib -0.037 | [2] 0.01 | encorafenib 0.065 | [3] -0.058 | alisertib 0.047 | [4] 0.003 | gefitinib 0.064 | lapatinib 0.021 | pictilisib 0.053 | crizotinib 0.031 | duvelisib 0.033 | gandotinib 0.156 | tozasertib 0.011 | doramapimod -0.052 | bafetinib -0.038
active: [5] -0.35 | [6] 0.242

RRM1 (UniProt P23921)
UniProt P23921, sequence (P23921 whole entry, looked up): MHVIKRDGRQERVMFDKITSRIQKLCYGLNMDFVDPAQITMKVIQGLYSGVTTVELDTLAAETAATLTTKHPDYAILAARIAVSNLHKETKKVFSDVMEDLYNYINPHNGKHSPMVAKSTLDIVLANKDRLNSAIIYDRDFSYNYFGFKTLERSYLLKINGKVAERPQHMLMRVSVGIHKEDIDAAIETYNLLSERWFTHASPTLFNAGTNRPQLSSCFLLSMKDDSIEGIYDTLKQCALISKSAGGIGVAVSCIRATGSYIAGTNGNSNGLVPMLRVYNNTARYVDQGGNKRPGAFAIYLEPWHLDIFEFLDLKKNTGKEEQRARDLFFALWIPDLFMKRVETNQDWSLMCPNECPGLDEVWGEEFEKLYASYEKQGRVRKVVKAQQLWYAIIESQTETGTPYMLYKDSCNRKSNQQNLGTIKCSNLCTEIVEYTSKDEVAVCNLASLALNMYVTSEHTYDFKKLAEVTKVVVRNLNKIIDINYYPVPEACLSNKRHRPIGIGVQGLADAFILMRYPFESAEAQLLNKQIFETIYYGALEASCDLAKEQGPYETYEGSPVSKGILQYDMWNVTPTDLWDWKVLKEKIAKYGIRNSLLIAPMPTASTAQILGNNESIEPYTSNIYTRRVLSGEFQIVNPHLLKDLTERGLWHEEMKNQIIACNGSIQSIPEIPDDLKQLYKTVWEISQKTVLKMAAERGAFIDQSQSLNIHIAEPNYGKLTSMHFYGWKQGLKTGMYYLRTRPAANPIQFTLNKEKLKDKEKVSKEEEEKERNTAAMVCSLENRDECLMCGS
inactive: alvocidib -0.004 | Tubastatin A -0.098 | [1] -0.007 | defactinib 0.022 | [2] -0.03 | encorafenib 0.005 | [3] 0.098 | alisertib 0.007 | [4] 0.007 | gefitinib -0.006 | lapatinib 0.003 | pictilisib 0.01 | crizotinib -0.025 | [5] -0.004 | duvelisib -0.052 | gandotinib -0.028 | tozasertib -0.036 | doramapimod -0.017 | bafetinib -0.018 | [6] 0.001

SCO1 (UniProt O75880)
UniProt O75880, sequence (O75880 whole entry, looked up): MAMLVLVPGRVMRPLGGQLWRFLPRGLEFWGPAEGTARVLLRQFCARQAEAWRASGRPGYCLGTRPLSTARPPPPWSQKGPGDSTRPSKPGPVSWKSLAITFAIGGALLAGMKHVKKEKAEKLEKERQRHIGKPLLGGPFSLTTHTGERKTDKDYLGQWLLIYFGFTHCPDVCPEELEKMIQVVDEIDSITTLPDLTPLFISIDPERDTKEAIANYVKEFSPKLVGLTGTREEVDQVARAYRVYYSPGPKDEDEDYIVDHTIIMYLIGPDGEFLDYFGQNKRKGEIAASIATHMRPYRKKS
inactive: alvocidib 0.002 | Tubastatin A -0.031 | [1] -0.051 | defactinib -0.004 | [2] 0.053 | encorafenib -0.004 | alisertib -0.096 | [4] 0.014 | gefitinib -0.015 | lapatinib 0.021 | pictilisib -0.046 | crizotinib -0.046 | [5] -0.022 | duvelisib -0.014 | gandotinib 0.047 | tozasertib 0.01 | doramapimod 0.026 | bafetinib 0.048 | [6] 0.073
active: [3] -0.57

SESN2 (UniProt P58004)
UniProt P58004, sequence (P58004 whole entry, looked up): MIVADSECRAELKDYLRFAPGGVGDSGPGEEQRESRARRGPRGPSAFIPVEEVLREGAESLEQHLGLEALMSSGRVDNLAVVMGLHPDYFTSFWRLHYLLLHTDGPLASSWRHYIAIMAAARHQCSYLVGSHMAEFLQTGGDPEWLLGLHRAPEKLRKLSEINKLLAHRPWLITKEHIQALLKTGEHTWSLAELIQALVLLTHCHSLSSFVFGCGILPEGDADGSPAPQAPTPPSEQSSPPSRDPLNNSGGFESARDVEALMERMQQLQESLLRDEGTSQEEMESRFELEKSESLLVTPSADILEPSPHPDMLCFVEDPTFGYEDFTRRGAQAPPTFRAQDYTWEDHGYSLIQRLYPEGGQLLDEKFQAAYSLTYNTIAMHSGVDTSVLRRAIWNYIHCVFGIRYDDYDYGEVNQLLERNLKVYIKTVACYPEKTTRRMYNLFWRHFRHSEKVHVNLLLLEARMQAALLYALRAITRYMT
inactive: alvocidib 0.028 | Tubastatin A -0.093 | [1] -0.028 | defactinib 0.039 | [2] 0.033 | encorafenib 0.038 | [3] -0.001 | alisertib -0.026 | [4] -0.045 | gefitinib -0.034 | lapatinib -0.085 | pictilisib -0.047 | crizotinib -0.042 | [5] 0.041 | duvelisib 0.047 | gandotinib 0.038 | tozasertib -0.006 | doramapimod -0.031 | bafetinib -0.15 | [6] 0.003

RBBP7 isoform 2 (UniProt Q16576)
UniProt Q16576, sequence (Q16576 whole entry, looked up): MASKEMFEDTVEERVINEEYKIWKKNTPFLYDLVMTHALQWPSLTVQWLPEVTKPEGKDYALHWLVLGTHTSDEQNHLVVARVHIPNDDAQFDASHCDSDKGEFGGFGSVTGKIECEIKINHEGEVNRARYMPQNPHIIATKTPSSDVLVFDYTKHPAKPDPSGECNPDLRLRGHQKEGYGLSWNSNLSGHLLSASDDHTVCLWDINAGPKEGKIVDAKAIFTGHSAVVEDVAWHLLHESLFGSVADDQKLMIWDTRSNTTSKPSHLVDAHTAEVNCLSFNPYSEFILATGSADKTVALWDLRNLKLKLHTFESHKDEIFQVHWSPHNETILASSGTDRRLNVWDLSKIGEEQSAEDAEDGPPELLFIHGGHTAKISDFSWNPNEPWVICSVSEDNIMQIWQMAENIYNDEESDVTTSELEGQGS
inactive: alvocidib -0.005 | Tubastatin A -0.004 | [1] -0.021 | defactinib -0.023 | [2] -0.028 | encorafenib 0.03 | [3] -0.034 | alisertib 0.03 | [4] -0.003 | gefitinib 0.002 | lapatinib 0.002 | pictilisib 0.027 | crizotinib 0.008 | [5] -0.213 | duvelisib 0.025 | gandotinib 0.019 | tozasertib 0.017 | doramapimod 0.035 | bafetinib 0.018 | [6] -0.011
